# High-throughput results (PubChem)
# CYP2C9 inhib: human CYP2C9 inhibition; P11712; CYP2C9 Supersomes, luciferin-H conversion, luminescence; inhibition, % at 5 µM; 96,000 tested, 20% active; AID 777;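 active means blocking of liver enzyme CYP2C9 beyond about 50% at 5 µM, limit read from the data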
# PostGolgi yeast: growth inhibition of a yeast mutant, post-Golgi transport screen; post-Golgi transport phenotypic cell assay; inhibition, % at 10 µM; 98,000 tested, 0.9% active; AID 739;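 further: yeast cells grown in 1536-well plates; yeast grown about 18 h at 30C before absorbance read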
# CYP2C19 inhib: blocks human cytochrome P450 2C19; P33261; inhibition, % at 5 µM; CYP2C19 Supersomes, luciferin-H EGE luminescence, 30 min; 96,000 tested, 21% active;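 active means CYP2C19 inhibition above a set limit at 5 µM in the primary screen, cut at about 50% in these data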;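 further: plate controls were negative control wells for no effect and 2.5 mM tranylcypromine positive control for full effect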
# Target sequence (P33261 whole entry, looked up): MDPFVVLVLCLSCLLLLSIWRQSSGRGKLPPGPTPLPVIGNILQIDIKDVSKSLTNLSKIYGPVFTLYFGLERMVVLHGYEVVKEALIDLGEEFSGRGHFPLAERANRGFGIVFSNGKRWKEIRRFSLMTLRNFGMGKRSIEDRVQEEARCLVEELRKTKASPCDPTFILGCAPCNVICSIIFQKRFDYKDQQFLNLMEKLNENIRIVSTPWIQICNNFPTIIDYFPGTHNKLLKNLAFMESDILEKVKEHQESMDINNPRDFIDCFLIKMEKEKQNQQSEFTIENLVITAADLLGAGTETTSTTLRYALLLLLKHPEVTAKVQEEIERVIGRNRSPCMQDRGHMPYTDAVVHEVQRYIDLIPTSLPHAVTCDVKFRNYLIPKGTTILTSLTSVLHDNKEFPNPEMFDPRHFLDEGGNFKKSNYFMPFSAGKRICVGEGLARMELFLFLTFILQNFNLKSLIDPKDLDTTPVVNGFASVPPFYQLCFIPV
# CYP2C9 activ: activators of human CYP2C9 | AID 1024 | 96,000 tested, 1.4% active | recombinant CYP2C9, luciferin-H conversion, luminescence; hits give high values; factor 1 = untreated enzyme, 0 = blocked | P11712 | activation factor at 5 µM;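 active means activation factor of 2 or more for CYP2C9 at a 5 µM dose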;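 further: 0 = sulfaphenazole-blocked wells and 1 = vehicle-only wells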
# PostGolgi ctrl: growth of the yeast control strain, post-Golgi counter-screen; efflux-deficient yeast background strain, growth absorbance A615, 16 h; inhibition, % at 10 µM; 98,000 tested, 5% active; AID 738
# CYP2C19 activ: cytochrome P450 2C19 (human) activation; P33261; recombinant CYP2C19, luciferin-H EGE luminescence; hits give high values; 0 = fully inhibited enzyme, 1 = untreated enzyme; activation factor at 5 µM; 96,000 tested, under 10 active; AID 1025;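 active means activation factor of at least 2 at 5 µM in the primary screen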;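 further: 0 = wells with 2.5 mM tranylcypromine and 1 = vehicle-only wells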
# Active calls of the source: *; x = no result given. Shown are actives, neighbours in structure and some others; about 32% of the full set was active somewhere. Unless noted, no stated cut-off is given here; in the data, active means inhibition above about 30%; inactive means the rest.
SMILES,CYP2C9 inhib,PostGolgi yeast,CYP2C19 inhib,CYP2C9 activ,PostGolgi ctrl,CYP2C19 activ
CCN(c1ccc(NC(=O)CN2C(=O)NC3(CCOc4ccccc43)C2=O)cc1)C(C)C (configuration not stated),59*,2,27,0.4,8,0.7
CCCCCCCCCC(=O)N/N=C/c1ccc(C)s1,74*,8,77*,0.3,33*,0.2
CC1Cc2ccccc2N1C(=O)C1CCCN(S(=O)(=O)c2cccc3cccnc23)C1 (configuration not stated),27,-4,78*,0.7,29,0.2
CC1=N/C(=C\c2ccc([N+](=O)[O-])cc2)C(=O)N1c1ccc(Cl)cc1,-18,-1,0,1.2,12,1
COc1ccc(C2SCC(C(=O)NCc3ccc(F)cc3)N2C(C)=O)cc1 (configuration not stated),19,3,29,0.8,-5,0.7
COc1cccc(/C=N/NC(=O)c2ccc(OCc3cccc(Br)c3)cc2)c1,84*,0,50,0.2,12,0.5
CC1=C(C(=O)OCC2CCCO2)C(c2ccncc2)C2=C(CC(C)(C)CC2=O)N1 (configuration not stated),22,18,57*,0.8,1,0.4
COc1ccc(NC(=O)c2c(C(F)(F)F)nn(C)c2SCc2ccccc2Cl)cc1,87*,8,24,0.1,23,0.8
CCOC(=O)c1sc(NC(=O)c2ccc3ncsc3c2)nc1C,-4,3,-2,1,2,1
Cc1cccc(NC(=O)N2CCCC2C(=O)NCc2cccs2)c1 (configuration not stated),10,-5,45,0.9,7,0.5
COc1ccc(C2(C(=O)NC(C)C)CCCC2)cc1OC,13,6,16,0.9,28,0.8
CCOC(=O)C(C(=O)OCC)N(C#N)c1nc(SC)nc(N(C)C)n1,-4,-5,46,1,-4,0.5
Cc1cc(C(=O)COc2ccc(-c3nnco3)cc2)c(C)n1Cc1ccccc1,62*,4,60*,0.4,21,0.4
COC(=O)c1cccc(OC(N)=O)c1,-25,0,18,1.2,-3,0.8
O=C(CN1CCN(c2ccccn2)CC1)N1c2ccccc2Sc2ccc(C(F)(F)F)cc21,44,3,73*,0.6,41*,0.3
O=C(OCc1c(Cl)cccc1Cl)c1ccccn1,-14,-2,5,1.1,10,0.9
O=C(COc1ccc(Cl)cc1)Nc1nnc(-c2ccc3c(c2)CCCC3)o1,-4,12,-4,1,14,1
O=C(Nc1ccccc1C(F)(F)F)N1CCN(c2ccc3nnc(-c4ccc(F)cc4)n3n2)CC1,65*,14,23,0.3,2,0.8
COc1cc(OC)cc(C(=O)NCCn2ccc3ccccc32)c1,10,8,78*,0.9,-13,0.2
CCCn1nnnc1SCC(=O)Nc1ccc(F)cc1,19,-5,96*,0.8,1,0
O=C1OC2CC3CC1CC(O)(C3)C2 (configuration not stated),-8,-3,-16,1.1,-1,1.2
COc1ccc(S(=O)(=O)N2CCC(C(=O)NCC3CCCO3)CC2)cc1 (configuration not stated),-2,2,-4,1,2,1
COc1ccc(C2C(C(=O)c3ccco3)=C(O)C(=O)N2Cc2cccnc2)cc1OC (configuration not stated),4,6,-1,1,34*,1
CC(=O)N1CCN(c2ccc(NCc3ccc4c(c3)OCO4)cc2)CC1,20,-2,15,0.8,7,0.8
C#CCn1c(S(=O)(=O)Cc2ccccc2Cl)nc(-c2ccccc2)c1-c1ccccc1,-5,15,13,1,12,0.9
SMILES,CYP2C9 inhib,PostGolgi yeast,CYP2C19 inhib,CYP2C9 activ,PostGolgi ctrl,CYP2C19 activ
COc1ccc(Cc2nnc(SCC(=O)c3ccccc3)o2)cc1,79*,8,77*,0.2,27,0.2
COc1cc(NC(=O)c2ccco2)c(OC)cc1NC(=O)c1cc(OC)c(OC)c(OC)c1,28,16,12,0.7,3,0.9
C=CCN(CC=C)C(=O)Cc1ccc(F)cc1,-19,-1,26,1.2,-4,0.7
CC(=O)NCCNC(=O)[C@H](Cc1ccccc1)NC(=O)c1cccs1,-6,-8,11,1.1,7,0.9
Cc1ccc(N(CC(N)=O)C2SC(=O)N(C)C2=O)cc1 (configuration not stated),-5,-4,17,1,7,0.8
Cc1nn(Cc2ccc(C(=O)Nc3ccccc3C(F)(F)F)o2)c(C)c1Br,35,1,91*,0.6,34*,0.1
CCCCNC(=O)CCNS(=O)(=O)c1ccc(Br)cc1,-166,-8,19,2.7*,3,0.8
Cc1ccc2cc(CN(Cc3nnnn3C3CCCCC3)CC3CCCO3)c(=O)[nH]c2c1 (configuration not stated),49,3,81*,0.5,16,0.2
O=C1c2ccccc2C(=O)N1Cc1nn2c(-c3ccc(Cl)cc3)nnc2s1,-22,x,34,1.2,x,0.7
O=C1C(Cl)=C(N2CCCCCC2)C(=O)N1c1ccccc1,18,-4,29,0.8,18,0.7
Cc1nc2sccn2c1-c1nc(-c2cc3ccccc3o2)cs1,8,1,20,0.9,34*,0.8
COC(=O)c1ccccc1OCc1cccc(C)n1,36,-5,18,0.6,22,0.8
Cc1ccc(Cn2nnc3c(=O)n(CC(=O)N4CCN(c5ccccc5)CC4)cnc32)cc1,6,13,38,0.9,1,0.6
CCOC(=O)c1cnc(SC)nc1Oc1cccc(NC(=O)c2ccc(C)cc2)c1,40,-3,3,0.6,0,1
CCOC(=O)c1ccc(Nc2cc(C)nc3ncnn23)cc1,11,1,12,0.9,-6,0.9
COc1cc(C2Nc3ccc4ncccc4c3C3=C2C(=O)CCC3)ccc1O (configuration not stated),66*,1,91*,0.3,9,0.1
COc1ccc(NC(=S)NC(NC(=O)C(C)C)C(Cl)(Cl)Cl)c([N+](=O)[O-])c1 (configuration not stated),9,5,-9,0.9,8,1.1
CCOC(=O)c1c(C)[nH]c(C)c1C(=O)COC(=O)[C@@H]1CCCN1S(=O)(=O)c1ccc(Cl)cc1,80*,2,93*,0.2,1,0.1
COc1ccc(Cn2c(N)c(C#N)c3nc4ccccc4nc32)cc1,26,-6,20,0.7,4,0.8
COc1cccc(CSc2nnc(-c3ccco3)n2C)c1,17,6,95*,0.8,3,0.1
CCc1nccn1S(=O)(=O)c1ccc(OC)c(C)c1C,-9,-6,71*,1.1,8,0.3
Cc1noc(C)c1C(=O)N1CCCc2ccccc21,4,5,18,1,5,0.8
Cn1c(=O)oc2cc(S(=O)(=O)NCCC(=O)NCCc3ccccc3)ccc21,-12,10,72*,1.1,-1,0.3
